An excerpt weighted towards active compounds, which were near 2.4% of everything screened.
PLCg1 inh = PLC-gamma1 enzyme inhibitors, primary screen, biochemical, fluorescence, purified enzyme. fluorogenic substrate. inhibition, % at 12.2 µM. 370,000 tested, 0.84% active. AID 720700, 2013
LEDGF integ inh = blockers of LEDGF/p75-dependent integrase strand transfer – biochemical, TR-FRET, high throughput, primary screen; TR-FRET IN-LEDGF/p75 DNA integration, Eu/Cy5; AID 743269, 2014; HIV-1 integrase (with human LEDGF/p75); inhibition, % at 3.7 µM; 370,000 tested, 0.64% active;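 active means inhibition above the screen-wide mean plus 3 SD, cut at about 13% in these data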;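 further: signal is the Cy5 over europium emission ratio at 671 and 618 nm; 0% = plate median of compound wells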
PLCb3 inh = human PLC-beta3 inhibitors, primary screen, biochemical, fluorescence; 1-phosphatidylinositol 4,5-bisphosphate phosphodiesterase beta-3 (Homo sapiens), Q01970; Purified PLC-beta3, fluorogenic substrate; inhibition, % at 12.2 µM; 370,000 tested, 0.18% active; in the data active means inhibition above about 11%;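 further: 0% = median of compound wells on plate and 100% = full blocker control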
UHRF1 binding = UHRF1 methylated DNA binding inhibitors, primary screen, counter-screen for MBD2 inhibitor project, biochemical, TR-FRET, human UHRF1, single concentration. UHRF1 binding to methylated oligo. inhibition, % at 4.4 µM. 370,000 tested, 0.75% active. AID 687016, 2013; in the data active means inhibition above about 21%;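 further: UHRF1 SRA domain binding a hemimethylated CpG hairpin DNA probe; 0% = median of test compound wells and 100% = reference inhibitor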
MBD2 inh = inhibitors of MBD2 binding to methylated DNA, primary screen, biochemical, TR-FRET, DNA-binding domain, human | Methyl-CpG-binding domain protein 2 (Homo sapiens), Q9UBB5 | MBD2 binding to methylated oligonucleotide | inhibition, % at 4.4 µM | 370,000 tested, 0.31% active | AID 686964, 2013; in the data active means inhibition above about 13%
Target sequence (Q9UBB5 whole entry, looked up, the tested form may be a part): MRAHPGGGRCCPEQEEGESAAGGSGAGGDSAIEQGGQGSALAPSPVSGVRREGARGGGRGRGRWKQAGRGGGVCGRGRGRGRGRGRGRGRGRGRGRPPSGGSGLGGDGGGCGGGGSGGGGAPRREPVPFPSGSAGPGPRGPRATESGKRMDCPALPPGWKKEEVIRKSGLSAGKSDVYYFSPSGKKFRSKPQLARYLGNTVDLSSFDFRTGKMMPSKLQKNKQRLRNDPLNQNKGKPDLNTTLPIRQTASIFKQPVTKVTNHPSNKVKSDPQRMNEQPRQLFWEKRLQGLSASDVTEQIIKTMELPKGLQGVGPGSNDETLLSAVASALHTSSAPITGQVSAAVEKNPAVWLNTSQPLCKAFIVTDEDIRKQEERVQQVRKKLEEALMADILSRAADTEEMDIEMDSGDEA
PLCgamma1 ctr = PLC-gamma1 enzyme inhibitors, counter-screen for PLC-beta3 inhibitor project, biochemical, fluorescence; 3,300 tested, 3.1% active; purified PLC-gamma1, fluorogenic substrate; AID 743258, 2014; shares compounds with PLCg1 inh; inhibition, % at 12.3 µM
PLCb3 confirm = PLC-beta3 inhibitor confirmation, biochemical, fluorescence, purified enzyme; inhibition, % at 12.3 µM; shares compounds with PLCg1 inh; 3,300 tested, 1% active; fluorogenic substrate fluorescence; in the data active means inhibition above about 11%
* hit, by the source's call; · = no result shown. Unless noted, no stated cut-off is given here; in the data, active means inhibition above about 9.5%; inactive means the rest.

SMILES | PLCg1 inh | LEDGF integ inh | PLCb3 inh | UHRF1 binding | MBD2 inh | PLCgamma1 ctr | PLCb3 confirm
CS(=O)(=O)N1c2ccccc2C[C@H]1Cc1cc2ccccc2o1 | -1.1 | -3.1 | -3.5 | -0.6 | 2.4 | · | ·
CC1(C(=O)NS(=O)(=O)c2ccccc2Cl)CCN1C(=O)Cc1ccccc1Cl (stereo not drawn) | 11.6* | 5.2 | 6.4 | -1.6 | -2.2 | -3.0 | 0.0
Fc1ccc(-[n+]2nc(Nc3ccccc3)sc2-c2c(Cl)cccc2Cl)cc1 | 11.3* | -2.8 | 15.3* | -4.7 | 0.9 | 4.5 | -18.1
CS(=O)(=O)N1CCN(c2ccccc2NC(=S)NC(=O)c2cccs2)CC1 | 0.8 | 3.7 | -1.9 | 0.4 | -1.5 | · | ·
CCc1nnc(NC(=O)c2ccc(S(=O)(=O)N3CCc4ccccc4C3)cc2)s1 | -0.6 | -2.7 | -0.8 | 1.1 | -3.0 | · | ·
COc1ccc(S[C@]2(C(=O)N3CCOCC3)CC(=O)N(c3ccccc3)[C@@H]2c2ccc(OC)cc2)cc1 | 1.4 | 1.4 | -1.5 | -0.6 | 1.6 | · | ·
CN(C)S(=O)(=O)n1cc(/C=C(\NC(=O)c2ccccc2Cl)C(=O)NCCN2CCOCC2)c2ccccc21 | 11.8* | -1.7 | -3.4 | 0.9 | -1.5 | 0.4 | 3.2
Cc1ccc2c(c1)[C@H]1[C@H](CO2)[C@H](c2ccccc2)[C@]2(C)C(=O)N(CC3CCCO3)CC(=O)N12 (stereo partly drawn) | 1.6 | -3.5 | 0.5 | 0.5 | -0.7 | · | ·
O=C(CCc1ccccc1)N[C@H]1[C@@H](OC(=O)c2cnccn2)CCC[C@]12C(=O)N(Cc1ccccc1)c1ccccc12 | 0.6 | -1.0 | -1.6 | -0.3 | 2.9 | · | ·
NC(=O)c1ccc(NC(=O)CN2C(=O)NC(c3ccccc3)(c3ccccc3)C2=O)cc1 | 10.5* | 6.2 | -5.0 | 1.4 | 2.9 | -3.0 | -1.6
COC(=O)[C@]12C[C@H](CC(=O)N3CCN(C(=O)C4CC4)CC3)C(=O)N(Cc3cccc4ccccc34)C1=C[C@H](COCc1ccccc1)O[C@@H]2C | 14.1* | 4.2 | 2.1 | 0.6 | 0.2 | -5.7 | -2.6
COc1ccccc1CC(=O)O/N=C(\N)Cc1cccc2ccccc12 | -14.2 | -0.1 | -18.0 | -3.9 | -5.5 | · | ·
COc1ccccc1N1CCN(S(=O)(=O)CCNC(=O)CCc2ccccc2)CC1 | 9.7* | 6.0 | -2.0 | 0.9 | 5.1 | -5.7 | -3.6
CC(=O)c1ccccc1OC(=O)CCN1C(=O)C2C3C=CC(C4CC34)C2C1=O (stereo not drawn) | 10.3* | -0.4 | 1.6 | 20.3 | -1.3 | -5.5 | -0.9
CCCCNC(=O)NS(=O)(=O)c1ccc(NC(=O)CSc2nnc(-c3cccs3)n2-c2ccc(OC)cc2)cc1 | 2.1 | 2.6 | 2.6 | 0.0 | -1.2 | · | ·
Cc1onc(-c2c(Cl)cccc2Cl)c1NC(=O)NN(C)C | 0.0 | -1.9 | -8.2 | 4.0 | 0.2 | · | ·
O=C(OCC#CCSc1nnc(-c2cccc3ccccc23)o1)c1ccsc1 | -13.6 | 7.7 | -23.0 | -1.2 | -1.2 | · | ·
COc1ccc(-c2cn[nH]c2N)cc1 | 11.5* | -1.2 | 3.6 | 3.0 | -4.2 | -7.8 | -2.5
O=C(NCCCN1CCCC1=O)Nc1ccccc1F | 10.7* | -6.5 | -5.9 | 5.1 | 5.8 | -4.6 | -0.2
COCCCNc1nc(N)c([N+](=O)[O-])c(NCc2ccccc2)n1 | 10.2* | -4.2 | 1.2 | 2.9 | -2.1 | 5.4 | -0.7
C=C1CC2C=C(NC(C)=O)CC(C1)C2 (stereo not drawn) | 11.7* | -2.1 | 4.1 | 3.6 | 3.0 | -41.9 | -1.0
COc1ccccc1N1CCN(C(c2cccs2)c2nnnn2C2CCCC2)CC1 (stereo not drawn) | 9.9* | 2.5 | 2.1 | -0.8 | 0.1 | 1.1 | 0.8
O=C(c1cc(O)c(O)c([N+](=O)[O-])c1)c1ccccc1F | 10.0* | -12.2 | 3.2 | -2.2 | 5.0 | -3.4 | -1.0
CCN(CC)C(=O)CC[C@H]1CC[C@]2(CCCN(S(=O)(=O)c3ccccc3)C2)O1 | -2.9 | -1.2 | 1.9 | -4.3 | 4.1 | · | ·
COc1ccccc1/C=C/C=N/n1c(-c2ccc(F)cc2)n[nH]c1=S | 0.1 | -5.0 | -8.3 | 4.1 | 1.3 | · | ·
